High-throughput results deposited in PubChem BioAssay by National Center for Advancing Translational Sciences (NCATS).
Compounds with a hit are over-represented: about 19% of the library has one in this group of screens.
KB-V1 cytotox: kills drug-selected multidrug resistant KB-V1 cells | KB-V1 MDR cells viability, CellTiter-Glo, 72 h | Potency, µM (top dose mostly 46.1 µM), most hits filed as cytotoxic | 3.4% of 400,000 active | AID 1347076; note: nearly all actives have a fitted effect of over 60% in size
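In this primary screen, KB-V1 cells overexpressing P-gp are incubated with library compounds (lowest to highest concentration) for 72 h at 37 degrees C before a luminescent ATP viability read.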
TDP1 cell CPT: DT40-hTDP1 cell growth loss with CPT | chicken DT40 Tdp1-/-;hTDP1 cells + 20 nM CPT, ATP luminescence, 48 h | Potency, µM (highest dose often 46.2 µM), inactives show at the top dose activity change, negative = growth inhibition, usual class: inhibitors | 12% of 420,000 active | AID 686979; note: nearly all actives have a fitted effect of over 55% in size
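Cell growth measured by CellTiter-Glo luminescence after a minimum 48 h, 37 C compound exposure with 20 nM CPT in Tdp1-knockout DT40 cells stably expressing hTDP1, seeded 400/well; qHTS titration format.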
KB-3-1 tox: kills parental KB-3-1 adenocarcinoma cells. KB-3-1 viability, CellTiter-Glo ATP luminescence, 72 h. Potency, µM (titrated, usually from 46.1 µM), usual class: cytotoxic. 1.4% of 400,000 active; note: nearly all actives have a fitted effect of over 60% in size
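72 h, 37 °C compound treatment of KB-3-1 parental cells; CellTiter-Glo added, 10 min, luminescence read. Data corrected against DMSO-only plates and normalized before curve fitting.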
HT1080-NT tox: kills 2HG-producing HT-1080-NT fibrosarcoma cells | HT-1080-NT fibrosarcoma viability, CellTiter-Glo ATP luminescence, 48 h | Potency, µM (highest dose often 46.1 µM), for the others: at the top dose activity, negative = less viability, hits mostly cytotoxic | 1.6% of 360,000 active | AID 686970;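 note: NT is the 2HG producing partner of a matched IDH1 knockdown line; 0% = DMSO-treated cells and -100% = media-only wells without cells; nearly all actives have a fitted effect of over 55% in size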
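Compounds were tested in concentration-response format on HT-1080-NT cells for 48 hours at 37 degrees C. Cell viability came from CellTiter-Glo luminescence; curves were classified by r2, response magnitude and activity.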
HT1080 IDH1KD tx: toxicity to HT-1080 IDH1 knockdown cells (counter line); AID 686971; Potency, µM (doses to about 46.1 µM), without a hit: top-dose activity, negative = toxicity, usual class: cytotoxic; 2% of 360,000 active; HT-1080 IDH1 knockdown viability, ATP luminescence, 48 h;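 note: 0% = DMSO wells and -100% = cell-free medium wells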
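Luminescent ATP read-out (CellTiter-Glo, 10 min at room temperature) after 48 h compound exposure at 37 °C gave viability of IDH1-knockdown HT-1080 cells. Activity was normalised to DMSO and cell-free wells, then fitted as concentration-response curves.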
DT40 TDP1 no CPT: qHTS for Inhibitors of human tyrosyl-DNA phosphodiesterase 1 (TDP1): qHTS in cells in absence of CPT; DT40 Tdp1-/- hTDP1 cells, no CPT, ATP luminescence, 48 h; Potency, µM (titrated, usually from 46.2 µM), inactives show top-dose activity change, negative = growth inhibition, actives largely listed as inhibitors; AID 686978, 2013; 15% of 420,000 active; note: nearly all actives have a fitted effect of over 55% in size
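Chicken DT40 Tdp1-/- cells complemented with human TDP1, screened without camptothecin (DMSO vehicle only), 400 cells/well. Compounds pin-transferred, cells incubated at 37 °C for at least 48 hr. Growth read as ATP-dependent luminescence (CellTiter-Glo, 30 min at RT).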
The depositor's hits bear a star; i = inactive; ? = inconclusive; nt = no result given. Calls come from the whole dose curve; as a rule, active = well fitted curve in the direction sought with a large enough effect; inconclusive = small, poorly fitted or top-dose-only effect, or another doubt; inactive = no such curve, though single readings can be large; an effect the other way counts as inactive or inconclusive. Unless noted, % is set by controls: 0 for no effect and ±100 for the full control effect; potency is the fitted concentration of half-maximal effect.

SMILES | KB-V1 cytotox | TDP1 cell CPT | KB-3-1 tox | HT1080-NT tox | HT1080 IDH1KD tx | DT40 TDP1 no CPT
Cc1ccccc1N=C(c1ccccc1)C1C(=O)c2ccccc2C1=O | 21µM* | 10µM* | ? | ? | ? | 10µM*
O=C(NCc1ccccc1Cl)C1CCN(c2cnccn2)CC1 | i | -27% | i | 0% | 2% | 2%
CCCc1nc2ccc(N)cc2c(=O)n1Cc1ccccc1Cl | i | 13% | i | -3% | -12% | 13%
CC1CCc2nc3ccccc3c(C(=O)OCC(=O)NC3CCS(=O)(=O)C3)c2C1 (configuration not stated) | i | -2% | i | -25% | ? | -27%
NC(=O)CSc1oc(-c2ccco2)nc1S(=O)(=O)c1ccc(Cl)cc1 | i | 4% | i | -2% | 1% | 3%
CC(=O)c1cccc(N(CC(=O)NC2CCCCC2)C(=O)CNC(=O)c2cccs2)c1 | i | -11% | i | -17% | 4% | -2%
COc1cc(/C=N/Nc2nc(N3CCCC3)nc(N3CCCC3)n2)ccc1O | i | -28% | i | -16% | -6% | ?
O=C1ON=C(c2ccccc2)/C1=C/c1ccco1 | i | ? | ? | 0% | 0% | ?
CC(C)(C)OC(=O)C(Cc1ccc(OC(C)(C)C)cc1)NC(=O)CNC(=O)OCc1ccccc1 (configuration not stated) | 2.9µM* | 16µM* | ? | 0% | -14% | 12µM*
Cc1ccc(C)c(NC(=O)Cn2c(=O)n(Cc3ccco3)c(=O)c3ccc(C(=O)NC4CCCC4)cc32)c1 | i | ? | i | nt | nt | 16µM*
COc1cccc(CN2CCC2(C)C(=O)Nc2ccc(Cl)c(Cl)c2)c1F (configuration not stated) | i | 21µM* | i | -22% | ? | ?
CCCCCc1ccc(OCCOCCn2c[n+](C)c3ccccc32)c(CCCCC)c1 | i | 2.3µM* | 18µM* | ? | ? | 2.1µM*
CCN(C(=O)Cn1cnc2onc(-c3ccc(F)cc3)c2c1=O)c1cc(C)ccc1C | i | 13µM* | i | nt | nt | 21µM*
Cc1cc(C)cc(NC2=CC(=O)CC(c3ccco3)C2)c1 (configuration not stated) | 16µM* | -14% | i | -2% | -12% | -26%
Cc1oc2ccc(O)c(CN3CCOCC3)c2c1C(=O)Nc1cccc(C(F)(F)F)c1 | i | 16µM* | i | nt | nt | ?
CCCCS(=O)(=O)N1CCN(S(=O)(=O)c2cccs2)CC1 | i | 5% | ? | 17% | 16% | 2%
Cc1ccc(NC(=O)CN(C)C(=O)c2ccc(OCc3c(C)noc3C)cc2)cc1 | i | -20% | i | 9% | 11% | -22%
O=S(=O)(NC1=NCCC1)c1ccc(F)cc1F | i | 7% | i | 6% | 8% | -5%
CC(/C=N/NC(=O)c1cc(C(C)(C)C)[nH]n1)=C\c1ccccc1 | ? | ? | ? | ? | ? | 23µM*
CCC(=O)N1c2ccc(S(=O)(=O)N3CCN(c4ccc([N+](=O)[O-])cc4)CC3)cc2CC1C (configuration not stated) | i | 9.2µM* | i | ? | 6.5µM* | 7.3µM*
Cc1ccccc1CC1(CO)CCCN(C(=O)Cc2c(F)ccc(F)c2F)C1 (configuration not stated) | i | 16µM* | i | -13% | -3% | ?
OC1CCCC1NCc1ccnc2cc(Cl)ccc12 (configuration not stated) | ? | ? | i | 18% | 0% | 16µM*
CCOc1cc(/C=C/c2cc(C(=O)O)c3ccccc3n2)ccc1OC | ? | 4% | i | -17% | 6% | -17%
O=S(=O)(c1ccc(Cl)cc1)c1nc(-c2ccccc2F)oc1NCCCN1CCOCC1 | nt | ? | nt | 1% | 0% | ?
CCC(CC)C(=O)N(C)c1c(C)nc2c(OCc3ccc(C(F)(F)F)cc3)cccn12 | i | 23µM* | i | ? | ? | 18µM*
SMILES | KB-V1 cytotox | TDP1 cell CPT | KB-3-1 tox | HT1080-NT tox | HT1080 IDH1KD tx | DT40 TDP1 no CPT
COc1ccc(/C=N/n2c(-c3ccco3)nc3ccccc3c2=O)cc1 | i | ? | i | 6% | 6% | ?
O=C(c1ccc(N2CCCC2=O)cc1)N1CCN(c2cccc(C(F)(F)F)c2)CC1 | ? | 16µM* | i | -1% | -5% | 23µM*
O=C(/C(Br)=C/Nc1cc(Cl)ccc1Cl)C(F)(F)F | i | 21µM* | i | 8% | 10% | 15µM*
CCN(CC)CCCNC(=O)c1c2c(nc3ccccc13)C(=O)N(C1CCCCC1)C2 | i | -3% | i | nt | nt | -14%
COC(=O)C1=C(C)NC(=O)NC1c1cn(-c2ccccc2)nc1-c1ccc(OC)c(Cl)c1 (configuration not stated) | i | ? | i | nt | nt | 21µM*
COc1ccc(NC(=O)CCSc2ccc(C)cc2)cc1S(=O)(=O)Nc1ccccc1Cl | i | ? | i | -11% | -10% | 13µM*
CC(OC(=O)CSCC(=O)Nc1ccc(Cl)cc1)C(=O)N(C)Cc1ccccc1 (configuration not stated) | i | ? | i | -1% | 5% | ?
CCOC(=O)Cc1csc(NC(=O)Nc2ccc(Cl)cc2)n1 | ? | 21µM* | i | ? | ? | 16µM*
Cc1ccc2nc3c(cc(C(=O)NCCc4ccccc4)c(=N)n3CCN3CCOCC3)c(=O)n2c1 | ? | ? | i | -16% | ? | 26µM*
